PubChem BioAssay AID504848 (National Center for Advancing Translational Sciences (NCATS), 2011)
Out of some 2,300 compounds screened, about 1,400 (61%) were called active. Not shown: some 29% with an inconclusive outcome. The call rests on the fitted dose curve; in most records, active means well fitted inhibition curve with a large enough effect; inconclusive means small, poorly fitted or top-dose-only effect, or effect the other way; inactive means no such curve, though single readings can be large or run the other way. The set was probably picked from earlier hits. The list shows a part of the results.

test: Confirmation screen for delayed death inhibitors of the malarial parasite plastid, 96 hour incubation; further: nearly all actives have a fitted effect of over 60% in size; conditions: P. falciparum luciferase growth in erythrocytes; series mostly up to 28.7 µM
Method in brief: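 Erythrocytes infected with luciferase-expressing P. falciparum (2% hematocrit, 0.1% parasitemia final) in RPMI 1640 with 0.5% Albumax, exposed to compounds 96 h at 37 C, 5% CO2. Growth inhibition read as decreased luciferase luminescence.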
Potency means the concentration at half of the fitted maximal effect.

Compound | Potency
Cc1cccc2c1NC(=O)/C2=C\C(=O)c1cccs1 | inactive
CC1(CCc2ccc3c(c2)OCO3)NCCc2c1[nH]c1ccccc21 (stereo not given) | 7.08 µM (active)
CC(=O)c1ccc[n+](CC(=O)NC(C)c2ccccc2)c1 (stereo not given) | 4.47 µM (active)
CC[C@@H](C(=O)[C@@H](C)[C@@H](O)[C@H](C)CCc1ccc(C)c(O)c1C(=O)O)[C@H]1O[C@](CC)([C@H]2CC[C@](O)(CC)[C@H](C)O2)C[C@@H]1C | 0.631 µM (active)
O=C(CCl)NCCN1C(=O)S/C(=C\c2cccnc2)C1=O | 5.01 µM (active)
O=C(NC1CCN(Cc2ccccc2)CC1)C1CCN(c2nnc(-n3cccc3)s2)CC1 | 5.01 µM (active)
O=C(Nc1ccccc1N1CCOCC1)c1ccc(F)c(S(=O)(=O)N2CCOCC2)c1 | 8.91 µM (active)
COC(=O)c1c(-n2c(C)cc(C=O)c2C)sc2c1CCCC2 | 12.6 µM (active)
COC(=O)C(NC(=O)c1ccccc1C)(Nc1ncc(S(=O)(=O)c2ccc([N+](=O)[O-])cc2)s1)C(F)(F)F (stereo not given) | 3.16 µM (active)
Cc1nn(Cc2c(Cl)cccc2Cl)c(C)c1NC(=O)c1cc(C(C)C)on1 | inactive
CC1CCCCN1C(=O)COC(=O)c1cccc(NS(=O)(=O)c2ccccc2)c1 (stereo not given) | inactive
COc1ccc(CCN2CCCn3c2nc2c3c(=O)n(Cc3ccccc3F)c(=O)n2C)cc1OC | 2.24 µM (active)
CCN(CC)S(=O)(=O)c1cccc(NC(=O)c2cc(-c3cccs3)nn2-c2ccccc2)c1 | 12.6 µM (active)
Cn1c(=O)oc2cc(S(=O)(=O)NCCC(=O)NCc3ccc(F)cc3)ccc21 | 12.6 µM (active)
C=C1c2c(Cl)ccc(O)c2C(O)=C2C(=O)[C@]3(O)C(O)=C(C(N)=O)C(=O)[C@@H](N(C)C)[C@@H]3[C@@H](O)C12 (stereo not given in full) | 2 µM (active)
Cc1ccc(Cl)cc1Nc1nc(-c2sc(NC(=O)C(C)(C)C)nc2C)cs1 | 2.82 µM (active)
C=CCNC(=O)c1onc(CSc2cccc(Cl)c2)c1C(=O)O | inactive
O=C(C[C@H]1C(=O)N(Cc2ccccc2)C[C@@H]1Cc1ccccc1)Nc1ccccc1 | 11.2 µM (active)
COC(=O)COc1ccc2c(=O)c(-c3ccccc3OC)coc2c1 | inactive
CO[C@H]1OC2O[C@@]3(C)CC[C@H]4[C@H](C)CC[C@@H]([C@H]1C)[C@@]24OO3 (stereo not given in full) | 0.0631 µM (active)
COc1cc([N+](=O)[O-])c(OC)cc1SCc1n[nH]c(=S)n1-c1ccc(F)cc1 | 15.8 µM (active)
COc1ccc(C(=O)/C=C/C(=O)N(CC(=O)NC2CCCCC2)CC2CCCO2)c(O)c1 (stereo not given) | 12.6 µM (active)

Compound | Potency
N#Cc1c(N2C(=O)Nc3ccccc3N2O)sc2c1CCCCCC2 | 14.1 µM (active)
CC(=O)NCCC(=O)Nc1cc(S(=O)(=O)N2CCOCC2)ccc1Oc1ccccc1 | 10 µM (active)
CCN1C(=O)c2ccccc2Sc2ccc(C(=O)NCCCN3CCCCC3)cc21 | 10 µM (active)
NC(=O)C1CCN(c2nc(C3CC3)nc3c2nnn3Cc2ccccc2Cl)CC1 | 3.16 µM (active)
COC(=O)c1ccc(C2N=C(c3cccs3)CC(c3ccccc3O)N2)cc1 (stereo not given) | 5.62 µM (active)
N#C/C(=C\C=C\c1ccccc1[N+](=O)[O-])C(=O)NC1CCCCC1 | 5.01 µM (active)
Brc1c(CSc2nc3ccccc3s2)nc2ncccn12 | 6.31 µM (active)
COc1ccccc1OCC(=O)Nc1cc(Cl)ccc1Oc1ccccc1 | inactive
O=[N+]([O-])c1cncc([N+](=O)[O-])c1Nc1cccc(O)c1 | 12.6 µM (active)
CN(Cc1ccc(Cl)c(Cl)c1)C(=O)C1=CC=CN2CCS(=O)(=O)N=C12 | 5.01 µM (active)
COc1cccc(CN(C)CC2CCCN(CCc3ccc(Cl)cc3)C2)c1OC (stereo not given) | 2.82 µM (active)
Cc1cc(C(=O)OC(C)C(=O)Nc2nc(-c3ccccc3)cs2)c(C)o1 (stereo not given) | inactive
CCCCN(C)CCNC(=O)c1cc2c(=O)[nH]c3ccccc3c2n1C | 12.6 µM (active)
O=C(CCCO)NNc1c2ccccc2nc2ccccc12 | 6.31 µM (active)
O=C(CCc1ccccc1)NNC(=O)c1ccccn1 | 6.31 µM (active)
O=C(Nc1ccccc1O)c1ccc([N+](=O)[O-])cc1 | 12.6 µM (active)
CC(=O)N1CCSc2ccc(S(=O)(=O)Nc3ccc(C)cc3)cc21 | 12.6 µM (active)
Cn1c(CCN2CCCCC2)nc2cc([N+](=O)[O-])ccc21 | inactive
CCOC(=O)c1c(-c2ccc(F)cc2)csc1NC(=O)c1c(-c2ccccc2)noc1C | 7.08 µM (active)
NC(=O)CC(NC(=O)c1ccccc1)c1ccc(N2CCN(c3ccccc3)CC2)c([N+](=O)[O-])c1 (stereo not given) | 12.6 µM (active)
CNC(=S)N(CCc1c(C)[nH]c2ccc(C)cc12)Cc1cc(OC)c(OC)c(OC)c1 | 11.2 µM (active)
Cc1ccc(CN2CCC(CNS(=O)(=O)c3ccc(-c4ccc(=O)[nH]n4)s3)CC2)cc1 | 5.01 µM (active)

Compound | Potency
CCC1CCC(C(=O)NC(CCSC)C(=O)NCCN(CC(C)C)CC(C)C)CC1 (stereo not given) | 7.08 µM (active)
C/C(=N\NC(=O)c1cccc(S(=O)(=O)N2CCOCC2)c1)c1ccc(O)cc1 | 1 µM (active)
COc1ccc(CSC2=NCCN2)cc1Br | 12.6 µM (active)
C=C1CCC2[C@](C)(CO)[C@H](O)CC[C@@]2(C)[C@@H]1C/C=C1\C(=O)OC[C@H]1O (stereo not given in full) | 11.2 µM (active)
COc1cc(Cn2nnc3ccccc32)ccc1O | 11.2 µM (active)
Fc1ccc2nc(Nc3nc4c(F)cc(F)cc4s3)sc2c1 | 10 µM (active)
CCCCCCCn1c(=O)c(C(=O)OC)c(N)c2ccccc21 | 6.31 µM (active)
C=CCN(c1ccccc1)S(=O)(=O)c1cccc(C(=O)N2CC(C)CC(C)C2)c1 (stereo not given) | 12.6 µM (active)
COc1ccc(CNCc2ccc3ccccc3c2)c(OC)c1 | 11.2 µM (active)
COc1cc(CNC2CCCCCCC2)ccc1OCC(N)=O | 12.6 µM (active)
O=C(/C(=C/c1ccc(Cl)cc1)c1nc2ccccc2[nH]1)c1ccccc1 | 1.26 µM (active)
CCc1c(C(=O)NC2CCCc3ccccc32)[nH]c(C)c1C(C)=O (stereo not given) | inactive
C[C@@H]1c2cccc(O)c2C(O)=C2C(=O)[C@@]3(O)C(O)=C(C(N)=O)C(=O)[C@@H](N(C)C)[C@@H]3[C@@H](O)[C@@H]21 | 2.51 µM (active)
CC(=O)N1CN(C2CCCC2)Cc2c1sc1c2CCCC1 | 6.31 µM (active)
C(=C\c1nc(N2CCCCCC2)c2ccccc2n1)/c1ccccc1 | 6.31 µM (active)
Cc1ccc(S(=O)(=O)N(CC(=O)NCc2ccco2)c2ccccc2C)cc1 | 11.2 µM (active)
Cc1c(/C=N/Nc2nc3ccccc3[nH]2)c2ccccc2n1C | 0.891 µM (active)
O=C(Nc1ccc(Cl)cc1)c1ccc(CN2CCc3ccccc3C2)cc1 | 14.1 µM (active)
O=[N+]([O-])c1cccc(-c2c[n+]3c(n2-c2ccccc2)SCC3)c1 | 1.78 µM (active)
CCCc1cc(=O)oc2cc(OC(C)C(=O)NCc3ccccn3)c(Cl)cc12 (stereo not given) | 15.8 µM (active)
Cc1cc(NC(=O)COC(=O)c2c(Cl)cccc2Cl)no1 | inactive
COc1cccc(/C=C/C(=O)c2ccc(NS(=O)(=O)c3ccc(C)cc3)cc2)c1 | 15.8 µM (active)

Compound | Potency
CC(C)(C)OC(=O)[C@H]1[C@H](c2ccc([N+](=O)[O-])cc2)C2(C(=O)c3ccccc3C2=O)C2c3ccccc3C=NN21 (stereo not given in full) | 5.01 µM (active)
CCOC(=O)c1cc2c(nc1NC(=S)Nc1ccccc1)CC(C)(C)OC2 | 12.6 µM (active)
O=C(/C=C/Sc1ccccc1)c1ccccc1 | 11.2 µM (active)
Fc1ccccc1C1c2[nH]c3ccccc3c2CCN1Cc1cccn1-c1ncccn1 (stereo not given) | 12.6 µM (active)
O=C(O)c1ccc(C=C(c2nc3ccccc3s2)c2nc3ccccc3s2)cc1 | 15.8 µM (active)
COc1cc(/C=C2\COC/C(=C\c3ccc(O)c(OC)c3)C2=O)ccc1O | 3.55 µM (active)
O=C(C[n+]1ccccc1)Nc1ccc(Cl)c([N+](=O)[O-])c1 | 7.08 µM (active)
O=C(O)c1ccccc1NS(=O)(=O)c1cccc(-n2sc3ccccc3c2=O)c1 | 12.6 µM (active)
CCOc1ccccc1N(CC(=O)Nc1ccc(S(=O)(=O)N2CCCC2)cc1)S(C)(=O)=O | 11.2 µM (active)
Cc1cc(=O)nc2c3ccccc3n(CC(=O)NCCC3=CCCCC3)n12 | 8.91 µM (active)
Cc1cccc(C)c1Nc1c(-c2ccc(N3CCOCC3)cc2)nc2ncccn12 | 12.6 µM (active)
CC1=NNC(=O)/C1=C\c1cn(-c2ccccc2)nc1-c1cccs1 | 5.62 µM (active)
CCOc1ccc2c(c1)sc(N)[n+]2Cc1cc(C)cc2cccnc12 | 3.98 µM (active)
COc1ccc(-c2nc3c(c(=O)c4ccccc4n3C)c(=O)n2Cc2ccccc2)cc1 | 7.08 µM (active)
CCc1noc(C)c1C(=O)N1CCC(CCC(=O)Nc2cccc(C)c2)CC1 | 6.31 µM (active)
CCCCOc1ccc(NC2=NC3(CCCC3)N=C(N)N2)cc1 | 0.708 µM (active)
O=C(/C=C/c1cccnc1)c1ccc(O)cc1 | 11.2 µM (active)
COc1ccc(-n2c(=O)/c(=C\c3cccs3)s/c2=C(/C#N)C(=O)N2CCN(C)CC2)cc1 | inactive
Cc1ccc(C)c(C(=O)CN2C3=NCCCN3c3ccccc32)c1 | 5.62 µM (active)
